# Reference: the supplement of paper PMC8728848
# Shown is part of a subset that was picked to be rich in the strongest signals.
# B1: Gal 3 (Homo sapiens), P17931 (protein)
# chain: MADNFSLHDALSGSGNPNPQGWPGAWGNQPAGAGGYPGASYPGAYPGQAPPGAYPGQAPPGAYHGAPGAYPGAPAPGVYPGPPSGPGAYPSSGQPSAPGAYPATGPYGAPAGPLIVPYNLPLPGGVVPRMLITILGTVKPNANILDFQRGNDVAFHFNPRFNENNRRVIVCNTKLDNNWGREESQSVFPFESGKPFKIQVLVEPDHFKVAVNDAHLLQYNHRVKKLNEISKLGISGDIDLTSASYTMI
# Legend:
# Assay in all cases: glycan array binding signal (z-score within array); higher = stronger binding
# Settings in all cases: glycan notation: IUPAC condensed, linker removed; mutation: R186S
# [1] = target: Fuc(a1-2)Gal(b1-3)GalNAc(b1-4)[Neu5Ac(a2-3)]Gal(b1-4)Glc
# Outline: (§1)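 From the Consortium for Functional Glycomics database, 3228 arrays were curated, keeping only those whose protein sequence was available. Binding is given as a within-array Z-score averaged across arrays sharing a protein sequence and across linkers. Negative Z-scores can be read as non-binding.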
# [2] = target: Fuc(a1-2)Gal(b1-4)[Fuc(a1-3)]GlcNAc(b1-2)Man(a1-3)[Fuc(a1-2)Gal(b1-4)[Fuc(a1-3)]GlcNAc(b1-2)Man(a1-6)]Man(b1-4)GlcNAc(b1-4)GlcNAc
# Outline: as §1
# [3] = target: Fuc(a1-2)Gal(b1-4)[Fuc(a1-3)]GlcNAc(b1-3)Gal(b1-4)[Fuc(a1-3)]GlcNAc(b1-3)Gal(b1-4)[Fuc(a1-3)]GlcNAc
# Outline: as §1
# [4] = target: Fuc(a1-2)[Gal(a1-3)]Gal(b1-3)GlcNAc(b1-2)Man(a1-3)[Fuc(a1-2)[Gal(a1-3)]Gal(b1-3)GlcNAc(b1-2)Man(a1-6)]Man(b1-4)GlcNAc(b1-4)GlcNAc
# Outline: as §1
# [5] = target: Fuc(a1-2)[Gal(a1-3)]Gal(b1-4)GlcNAc(b1-2)Man(a1-3)[Fuc(a1-2)[Gal(a1-3)]Gal(b1-4)GlcNAc(b1-2)Man(a1-6)]Man(b1-4)GlcNAc(b1-4)GlcNAc
# Outline: as §1
# [6] = target: Fuc(a1-2)[GalNAc(a1-3)]Gal(b1-3)GlcNAc(b1-2)Man(a1-3)[Fuc(a1-2)[GalNAc(a1-3)]Gal(b1-3)GlcNAc(b1-2)Man(a1-6)]Man(b1-4)GlcNAc(b1-4)GlcNAc
# Outline: as §1
# [7] = target: Fuc(a1-3)[Gal(b1-4)]GlcNAc(b1-2)Man(a1-3)[Fuc(a1-3)[Gal(b1-4)]GlcNAc(b1-2)Man(a1-6)]Man(b1-4)GlcNAc(b1-4)GlcNAc
# Outline: as §1
# Fuc(b1-3)GlcNAc = target: Fuc(b1-3)GlcNAc
# Outline: as §1
# [8] = target: Gal(a1-3)Gal(b1-4)[Fuc(a1-3)]GlcNAc(b1-2)Man(a1-3)[Gal(a1-3)Gal(b1-4)[Fuc(a1-3)]GlcNAc(b1-2)Man(a1-6)]Man(b1-4)GlcNAc(b1-4)GlcNAc
# Outline: as §1
# [9] = target: Gal(b1-3)GlcNAc(b1-3)GalNAc
# Outline: as §1
# [10] = target: Gal(b1-3)[Fuc(a1-4)]GlcNAc(b1-2)Man(a1-3)[Gal(b1-3)[Fuc(a1-4)]GlcNAc(b1-2)Man(a1-6)]Man(b1-4)GlcNAc(b1-4)GlcNAc
# Outline: as §1
# [11] = target: Gal(b1-3)[Neu5Ac(a2-6)]GalNAc
# Outline: as §1
# [12] = target: Gal(b1-4)GlcNAc(b1-2)Man(a1-3)[Gal(b1-4)GlcNAc(b1-2)Man(a1-6)]Man(b1-4)GlcNAc(b1-4)[Fuc(a1-6)]GlcNAc
# Outline: as §1
# [13] = target: Gal(b1-4)GlcNAc(b1-2)Man(a1-6)[Man(a1-3)]Man(b1-4)GlcNAc(b1-4)GlcNAc
# Outline: as §1
# [14] = target: Gal(b1-4)GlcNAc(b1-2)[Gal(b1-4)GlcNAc(b1-4)]Man(a1-3)[Gal(b1-4)GlcNAc(b1-2)Man(a1-6)]Man(b1-4)GlcNAc(b1-4)GlcNAc
# Outline: as §1
# [15] = target: Gal(b1-4)GlcNAc(b1-3)Gal(b1-3)GlcNAc
# Outline: as §1
# [16] = target: GalNAc(b1-4)GlcNAc(b1-2)Man(a1-3)[GalNAc(b1-4)GlcNAc(b1-2)Man(a1-6)]Man(b1-4)GlcNAc(b1-4)GlcNAc
# Outline: as §1
# Glc(a1-6)Glc(a1-6)Glc = target: Glc(a1-6)Glc(a1-6)Glc
# Outline: as §1
# GlcA(b1-6)Gal = target: GlcA(b1-6)Gal
# Outline: as §1
# [17] = target: GlcNAc(a1-4)Gal(b1-4)GlcNAc(b1-3)Gal(b1-4)Glc
# Outline: as §1
# [18] = target: GlcNAc(b1-2)Man(a1-3)[GlcNAc(b1-2)Man(a1-6)]Man(b1-4)GlcNAc(b1-4)[Fuc(a1-6)]GlcNAc
# Outline: as §1
# GlcNAc(b1-3)Gal = target: GlcNAc(b1-3)Gal
# Outline: as §1
# GlcNAc(b1-3)Gal(b1-4)Glc = target: GlcNAc(b1-3)Gal(b1-4)Glc
# Outline: as §1
# [19] = target: GlcNAc(b1-6)Gal(b1-4)GlcNAc
# Outline: as §1
# GlcNAc(b1-6)GalNAc = target: GlcNAc(b1-6)GalNAc
# Outline: as §1
# Kdn(a2-3)Gal(b1-4)Glc = target: Kdn(a2-3)Gal(b1-4)Glc
# Outline: as §1
# Kdn(a2-6)Gal(b1-4)GlcNAc = target: Kdn(a2-6)Gal(b1-4)GlcNAc
# Outline: as §1
# [20] = target: Man(a1-2)Man(a1-2)Man(a1-3)Man
# Outline: as §1
# Man(a1-2)Man(a1-3)Man = target: Man(a1-2)Man(a1-3)Man
# Outline: as §1
# [21] = target: Neu5Ac(a2-3)Gal(b1-3)GalNAc(b1-3)Gal(a1-4)Gal(b1-4)Glc
# Outline: as §1
# [22] = target: Neu5Ac(a2-3)Gal(b1-3)[Neu5Ac(a2-3)Gal(b1-4)]GlcNAc
# Outline: as §1
# [23] = target: Neu5Ac(a2-3)Gal(b1-4)[Fuc(a1-3)]GlcNAc(b1-3)GalNAc
# Outline: as §1
# [24] = target: Neu5Ac(a2-3)GalNAc(b1-4)GlcNAc
# Outline: as §1
# [25] = target: Neu5Ac(a2-6)Gal(b1-4)GlcNAc(b1-2)Man(a1-3)[Gal(b1-4)GlcNAc(b1-2)Man(a1-6)]Man(b1-4)GlcNAc(b1-4)GlcNAc
# Outline: as §1
# [26] = target: Neu5Ac(a2-6)Gal(b1-4)GlcNAc(b1-2)Man(a1-3)[Neu5Ac(a2-6)Gal(b1-4)GlcNAc(b1-2)Man(a1-6)]Man(b1-4)GlcNAc(b1-4)GlcNAc
# Outline: as §1
# [27] = target: Neu5Ac(a2-6)Gal(b1-4)GlcNAc(b1-3)Gal(b1-3)GlcNAc
# Outline: as §1
# [28] = target: Neu5Ac(b2-6)Gal(b1-4)GlcNAc
# Outline: as §1
# Neu5Ac(b2-6)GalNAc = target: Neu5Ac(b2-6)GalNAc
# Outline: as §1
# [29] = target: Neu5Ac9Ac(a2-3)Gal(b1-3)GlcNAc
# Outline: as §1
binder,measurement,setting,value
B1,glycan array binding signal (z-score),[1],-0.057
same,glycan array binding signal (z-score),[2],0.064
same,glycan array binding signal (z-score),[3],-0.032
same,glycan array binding signal (z-score),[4],19.8
same,glycan array binding signal (z-score),[5],0.619
same,glycan array binding signal (z-score),[6],0.242
same,glycan array binding signal (z-score),[7],0.045
same,glycan array binding signal (z-score),Fuc(b1-3)GlcNAc,-0.041
same,glycan array binding signal (z-score),[8],-0.061
same,glycan array binding signal (z-score),[9],-0.079
same,glycan array binding signal (z-score),[10],0.028
same,glycan array binding signal (z-score),[11],-0.068
same,glycan array binding signal (z-score),[12],-0.086
same,glycan array binding signal (z-score),[13],-0.047
same,glycan array binding signal (z-score),[14],-0.042
same,glycan array binding signal (z-score),[15],-0.007
same,glycan array binding signal (z-score),[16],-0.023
same,glycan array binding signal (z-score),Glc(a1-6)Glc(a1-6)Glc,-0.051
same,glycan array binding signal (z-score),GlcA(b1-6)Gal,-0.057
same,glycan array binding signal (z-score),[17],-0.057
same,glycan array binding signal (z-score),[18],-0.012
same,glycan array binding signal (z-score),GlcNAc(b1-3)Gal,-0.059
same,glycan array binding signal (z-score),GlcNAc(b1-3)Gal(b1-4)Glc,-0.053
same,glycan array binding signal (z-score),[19],-0.076
same,glycan array binding signal (z-score),GlcNAc(b1-6)GalNAc,-0.058
same,glycan array binding signal (z-score),Kdn(a2-3)Gal(b1-4)Glc,-0.004
same,glycan array binding signal (z-score),Kdn(a2-6)Gal(b1-4)GlcNAc,-0.071
same,glycan array binding signal (z-score),[20],-0.067
same,glycan array binding signal (z-score),Man(a1-2)Man(a1-3)Man,-0.024
same,glycan array binding signal (z-score),[21],0.003
same,glycan array binding signal (z-score),[22],-0.076
same,glycan array binding signal (z-score),[23],0.182
same,glycan array binding signal (z-score),[24],-0.062
same,glycan array binding signal (z-score),[25],0.028
same,glycan array binding signal (z-score),[26],-0.05
same,glycan array binding signal (z-score),[27],-0.061
same,glycan array binding signal (z-score),[28],-0.083
same,glycan array binding signal (z-score),Neu5Ac(b2-6)GalNAc,-0.023
same,glycan array binding signal (z-score),[29],-0.069
